Calls of active or inactive are those of the source. How the source made its calls: active means hit-call score of the fitted dose curve at least 0.9, where 1 is the maximum; inactive means score below 0.9.

The experiment in a line: BSK_MyoF_SRB: Viability Assessment in the BioMAP Diversity Plus: MyoF Assay (AID 2284267). As to conditions: primary human lung fibroblasts. How it is done:
BSK_MyoF is a cell-based, multiplexed-readout assay that uses lung fibroblasts, […], with measurements taken at 24 hours after chemical dosing in a microplate: 96-well plate.BSK_MyoF_SRB is an assay component measured in the BSK_MyoF assay. It measures 0.1% sulforhodamine related to cell death using Sulforhodamine staining technology.Data from the assay component BSK_MyoF_SRB was analyzed at the endpoint, BSK_MyoF_SRB, in the positive analysis fitting direction relative to DMSO as the negative control and baseline of activity. Using a type of viability reporter, gain or loss-of-signal activity can be used to understand protein changes. To generalize the intended target to other relatable targets, this assay endpoint is annotated to the 'cell morphology' intended target family, where the subfamily is 'cell conformation'.
The levels of cell surface (or secreted, indicated by the prefix "s") biomarker endpoints were measured by ELISA. Overt cytotoxicity to cells in confluent adherent cultures (all systems other than the BT system) was assessed by measuring total protein levels using sulforhodamine B (SRB) staining in parallel cultures at the time of biomarker measurements, indicated as SRB endpoints. For proliferation assays for adherent cell types, individual cell types are cultured at sub-confluence and relative cell numbers quantified by SRB staining at time points optimized for each system (48 h: 3C and CASM3C systems; 72 h: BT and HDF3CGF systems; 96 h: SAg system). SRB was performed by staining cells with 0.1% SRB after fixation with 10% TCA and reading wells at 560 nm.Viability and proliferation of PBMC (T cells) was quantified by Alamar Blue reduction for the SAg and BT systems. For PBMC viability (referred to as PBMC Cytotoxicity within the assay endpoint names), cells were plated (75,000/well in a 96-well plate) and then chemical samples added for 1 h before addition of activators, SEB and TSST-1 (20 ng/mL final concentration each). Cells were incubated for 90 h. Then, Alamar Blue (20 uL/well) (Invitrogen, Cat DAL1100) was added for 6 h, and the plates were read with a fluorescence microplate reader at 546/580 nm (excitation/emission). For PBMC proliferation, cells were plated and activated as above but incubated for only 16 h prior to addition of Alamar Blue. Plates were read after 6 h.
On to `CC(C)(COC(=O)c1ccccc1)COC(=O)c1ccccc1`, for which the result was inactive.

`CC1CCC(C(C)CS)CC1S` (stereo not drawn): the AC50 was 9.53 µM (active).

For `CN(CCOc1ccc(CC2SC(=O)NC2=O)cc1)c1ccccn1` (stereo not drawn), the outcome was inactive. As to `O=P(c1ccccc1)(c1ccccc1)c1ccccc1`, the result was inactive.

As for `CC(=O)Nc1ccccc1O`, the result was inactive. `O=C(O)C[C@H](O)C[C@H](O)/C=C/c1c(C2CC2)nc2ccccc2c1-c1ccc(F)cc1`: the AC50 was 3.1 µM (active).

`CCCCCCCCC=O`: the result was inactive. On to `O=C1OC2(c3cc(Br)c(O)c(Br)c3Oc3c2cc(Br)c(O)c3Br)c2c(Cl)c(Cl)c(Cl)c(Cl)c21`, for which the AC50 is 9.73 µM (active). Regarding `C#C[C@]1(O)CC[C@H]2[C@@H]3CCC4=Cc5oncc5C[C@]4(C)[C@H]3CC[C@@]21C`, the outcome was inactive. Take `C=C(C)C(=O)O[C@H]1C[C@@H]2CC[C@@]1(C)C2(C)C`: the AC50 is 34.8 µM (active).

In the case of `CCn1c2ccccc2c2cc(N)ccc21`, the result was inactive.

With `O=C1CCCCCCCCCCCCCCO1`, the result was inactive. With `c1ccc2c(c1)c1cccc3ccc4cccc2c4c31`, the outcome was inactive. Regarding `c1ccc2sc(SN(C3CCCCC3)C3CCCCC3)nc2c1`, the outcome was inactive. On the same count and under the same terms, in the case of `CC(=O)/C=C/C1=C(C)CCCC1(C)C` it was “inactive”; in that of `CNC[C@H](O)c1cccc(O)c1`, “inactive”; in that of `CCCCC(CC)COC(=O)/C=C\C(=O)OCC(CC)CCCC` (stereo not drawn), “inactive”. With `O=[N+]([O-])c1cc(C(F)(F)F)ccc1Cl`, the result was inactive.

Take `Nc1cc([N+](=O)[O-])ccc1Cl`: the outcome was inactive.

With `O=C(O)c1cn(C2CC2)c2cc(N3CCNCC3)c(F)cc2c1=O`, the outcome was inactive. On the same count and under the same terms, in the case of `BrC1CCC(Br)C(Br)CCC(Br)C(Br)CCC1Br` (stereo not drawn) it was “inactive”; in that of `CCCCCCCCCCCCCCCCCC(=O)OCC(CC)CCCC` (stereo not drawn), “inactive”; in that of `CC(C)Oc1ccccc1O`, “inactive”. Still for that read-out and setting: in the case of `CC(C)c1ccc(C(C)C)cc1` it was “inactive”. On the same count and under the same terms, in the case of `O=C=NC1CCC(CC2CCC(N=C=O)CC2)CC1` (stereo not drawn) it was “inactive”; in that of `C=C[Si](OCC)(OCC)OCC`, “inactive”; in that of `CC(=O)O[C@]1(C(C)=O)CC[C@H]2[C@@H]3C[C@H](C)C4=CC(=O)CC[C@]4(C)[C@H]3CC[C@@]21C`, “inactive”. Consider `CC1COc2ccccc2N1C(=O)C(Cl)Cl` (stereo not drawn), for which the AC50 is 20 µM (active).

On to `COC(=O)c1ccc(C)cc1`, for which the outcome was inactive. In the case of `CCCCC/C=C/C=C/C=O`, the AC50 was 32 µM (active). For the compound `Cc1ccc(Nc2ccc(O)c3c2C(=O)c2ccccc2C3=O)cc1`, the result was inactive. On the same count and under the same terms, in the case of `CCCCC(CC)COCCC#N` (stereo not drawn) it was “inactive”; in that of `O=C(O)c1cn(-c2ccc(F)cc2)c2cc(N3CCNCC3)c(F)cc2c1=O`, “inactive”. As to `CCCCCCCCCC=O`, the result was inactive.

As for `Cc1ccc2n[nH]nc2c1`, the result was inactive. The same measure, in the same setting: in the case of `CCc1c(C)cc(N)c(CC)c1N` it was “inactive”. `Cc1ccc(O)c(C(C)(C)C)c1`: the AC50 was 34.3 µM (active).

Take `N#Cc1ccc(CC(=NNC(=O)Nc2ccc(OC(F)(F)F)cc2)c2cccc(C(F)(F)F)c2)cc1`: the result was inactive.

The record behind these values is PubChem BioAssay (EPA / NIEHS).
